Compounds with a hit are over-represented: about 19% of the library has one in this group of screens.
HT1080 IDH1KD tx: kills HT-1080 cells with IDH1 knockdown | HT-1080 IDH1 knockdown viability, ATP luminescence, 48 h | Potency, µM (highest dose often 46.1 µM), for inactives: at the top dose activity, negative = toxicity, most hits filed as cytotoxic | 360,000 tested, 2% active | AID 686971;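 also: potency is read from the fitted curve at half-maximal effect; 0% = DMSO wells and -100% = cell-free medium wells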
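In this qHTS, HT-1080 cells depleted of IDH1 are exposed for 48 h at 37 °C to compound titrations. Toxicity is scored from CellTiter-Glo luminescence, with DMSO as full viability and medium alone as none.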
IL1B secr inh: inflammasome signaling inhibition, IL-1 beta readout; activity change, % at 57.5 µM; AID 743279; THP-1 LPS/ATP IL-1B secretion, AlphaLISA, 16 h; hits give low values; 360,000 tested, 4.7% active; in the data active = activity change below about -50%; inconclusive = mostly about -30% to -49%
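Secreted IL-1B measured by AlphaLISA bead assay after 16 h compound exposure of THP-1 cells; compounds (final up to 57.5 uM) added 1 h before LPS (250 ng/mL) and ATP (1.25 mM) stimulation; lower signal means less secretion.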
HT1080NT lethal: kills 2HG-producing HT-1080-NT fibrosarcoma cells. AID 686970. Potency, µM (highest dose often 46.1 µM), inactives show at the highest dose activity, negative = less viability, most hits filed as cytotoxic. HT-1080-NT fibrosarcoma viability, CellTiter-Glo ATP luminescence, 48 h. 360,000 tested, 1.6% active;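 also: NT is the 2HG producing partner of a matched IDH1 knockdown line; potency is read from the fitted curve at half-maximal effect; 0% = DMSO-treated cells and -100% = media-only wells without cells; nearly all actives have a fitted effect of over 55% in size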
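HT-1080-NT; 750 cells/well; 5% FBS RPMI; 48 h compound, 37 degrees C; CellTiter-Glo luminescence; curve fitting and curve-class assignment.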
DT40 TDP1 CPT: growth inhibition of DT40 Tdp1-/-;hTDP1 cells with camptothecin (screen for TDP1 inhibitors); chicken DT40 Tdp1-/-;hTDP1 cells + 20 nM CPT, ATP luminescence, 48 h; Potency, µM (series often up to 46.2 µM), for the others: top-dose activity change, negative = growth inhibition, usual class: inhibitors; 420,000 tested, 12% active; AID 686979; also: potency is read from the fitted curve at half-maximal effect; nearly all actives have a fitted effect of over 55% in size
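Chicken DT40 Tdp1-/- cells complemented with human TDP1, 400 cells/well, exposed to compounds plus 20 nM camptothecin for at least 48 h at 37 C; viability read as ATP content by CellTiter-Glo luminescence.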
DT40 TDP1 no CPT: qHTS for Inhibitors of human tyrosyl-DNA phosphodiesterase 1 (TDP1): qHTS in cells in absence of CPT. AID 686978, 2013. 420,000 tested, 15% active. Potency, µM (series often up to 46.2 µM), without a hit: top-dose activity change, negative = growth inhibition, actives largely listed as inhibitors. DT40 Tdp1-/- hTDP1 cells, no CPT, ATP luminescence, 48 h; also: potency is read from the fitted curve at half-maximal effect; nearly all actives have a fitted effect of over 55% in size
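Camptothecin absent (DMSO only). Human TDP1-complemented DT40 knockout cells, 400 cells/well, 37 °C for minimum 48 hr; ATP measured via CellTiter-Glo, 30 min dark incubation, luminescence.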
Starred values were filed as active, the others as inactive; ? = inconclusive; / = not tested or not shown; [ ] = dose if it differs, or a comment. Unless noted, calls follow the shape of the dose curve; as a rule, active = well fitted curve in the direction sought with a large enough effect; inconclusive = small, poorly fitted or top-dose-only effect, or another doubt; inactive = no such curve, though single readings can be large; an effect the other way counts as inactive or inconclusive. Unless noted, % is scaled to controls: 0 for no effect and ±100 for the full control effect.

SMILES	HT1080 IDH1KD tx	IL1B secr inh	HT1080NT lethal	DT40 TDP1 CPT	DT40 TDP1 no CPT
O=C(NC1CCS(=O)(=O)C1)c1cccc(Br)c1 (centres undefined)	7.1%	3.6	1.4%	1.4%	2.3%
COC(=O)C1CSC2c3ccccc3C(=O)N12 (centres undefined)	-5.9%	-3.6	-5.9%	18.4µM*	?
OC(c1ccccc1)c1nc(-c2cccs2)cs1 (centres undefined)	18.4%	-2.9	-8.8%	?	-26.1%
CCCCn1c(SCC(=O)Nc2cc(C(F)(F)F)ccc2Cl)nnc1C(CC)N(C)C (centres undefined)	-6.0%	-8.5	-7.8%	?	20.6µM*
COc1ccc(CCCNC(=O)C2(C)Cc3c(-c4cccc(C(N)=O)c4)ccnc3O2)cc1 (centres undefined)	?	18.3	?	?	?
O=C(NC1CCCCC1)C(c1ccccc1)n1c(=O)c(-c2ccco2)nc2ccccc21 (centres undefined)	1.3%	-0.1	-2.3%	18.4µM*	20.6µM*
Nc1nc(SCC(=O)Nc2ccc(OCc3ccccc3)cc2)n[nH]1	2.2%	0.0	7.7%	-23.7%	?
CCOc1ccc(N(CC(=O)NC2CCCC2)C(=O)CCC(=O)Nc2nccs2)cc1	-1.9%	-51.6*	2.7%	-10.9%	-23.5%
Cc1ncc2c(c1CNC(=O)c1cncs1)CCN(C(=O)c1ccc(C(C)(C)C)cc1)C2	/	/	/	13.0%[9.04 µM]	?
OCCN(CCO)CC(O)CN1c2ccccc2Sc2ccccc21 (centres undefined)	-5.0%	-18.7	-8.5%	-14.7%	-14.2%
CCOc1ccccc1N1CC(O)=C(c2nc3ccccc3s2)C1=N	2.82µM*	12.7	2.82µM*	3.26µM*	4.11µM*
O=C(c1ccco1)N1N=C(c2ccc3nccnc3c2)CC1c1ccccc1 (centres undefined)	-0.6%	-27.3	-1.8%	?	18.4µM*
N/C(=N\OC(=O)Cc1ccc(Cl)cc1)c1ccncc1	-1.1%	5.9	0.4%	11.9%	-4.3%
O=c1cc[nH]c2cccc(Cc3ccccc3)c12	-14.4%	-8.7	-10.1%	?	13µM*
CSc1cccc(NC(=O)C2CCN(c3ncnc4c3nc3n4CCCCC3)CC2)c1	/	/	/	?	-55.6%
COc1ccc(C(=O)CC(=O)C(=O)Nc2c(C)cccc2C)cc1	-6.2%	-10.1	-29.2%	20.6µM*	9.2µM*
COc1ccc(S(=O)(=O)N2CCCC(C(=O)N3CCCCCC3)C2)cc1 (centres undefined)	10.4%	5.4	9.0%	?	18.4µM*
Cc1ccc(CNC(=O)C2CCCN(S(=O)(=O)c3c(C)noc3/C=C/N(C)C)C2)cc1 (centres undefined)	-0.6%	-11.7	1.4%	?	?
COc1cc(OC)cc(C(=O)NC(C(=O)N2CCc3ccccc3C2)C(C)C)c1 (centres undefined)	?	31.4	?	20.6µM*	?
CCc1ccccc1NC(=O)N1CCN(c2nnc(C)c3c(C)n(-c4ccccc4)nc23)CC1	/	/	/	?	20.6µM*
COc1c(Br)cc(/C=N/n2c(-c3ccccc3)n[nH]c2=S)c(O)c1Br	?	47.2	-17.8%	0.1%	?
C/C(CC(=O)Nc1ccc(Cl)c(C(F)(F)F)c1)=N\NC(=O)c1cnccn1	?	-71.7*	?	?	-26.5%
COc1cc(C(=O)Nc2c(C(=O)O)[nH]c3ccc(Br)cc23)cc(OC)c1OC	0.6%	19.6	-13.4%	-3.7%	-13.8%
COCC(C)NC(=O)c1ccc2c(c1)S(=O)(=O)c1ccccc1C2=O (centres undefined)	-3.8%	-12.4	1.2%	-1.2%	0.5%
COc1ccccc1CNC(=O)CCCn1nc(C)c2sc3ccccc3c2c1=O	/	/	/	-18.3%	-19.8%
SMILES	HT1080 IDH1KD tx	IL1B secr inh	HT1080NT lethal	DT40 TDP1 CPT	DT40 TDP1 no CPT
CS(=O)(=O)N(CC(=O)Nc1ccccc1C(=O)NCc1ccco1)c1ccccc1F	-0.7%	9.6	-2.9%	2.6%	-27.5%
Cc1cc(C)c(C(=O)/C=C/c2ccc(C(C)C)cc2)c(=O)[nH]1	16.4µM*	-117.0*	-20.8%	23.1µM*	16.4µM*
C/C(=N\NC(=O)c1ccc(OC2OCCOC2Oc2ccc(C(=O)N/N=C(\C)c3ccncc3)cc2)cc1)c1ccncc1 (centres undefined)	?	-2.4	?	6.51µM*	7.31µM*
COc1ccc(-n2nnnc2SCC(=O)NCCc2ccccc2)cc1	/	/	/	-1.8%	?
CCC(=O)c1ccc(OCC(O)Cn2c(C)nc3ccccc32)cc1 (centres undefined)	23.1µM*	24.4	-0.6%	18.4µM*	18.4µM*
C=CC[C@H](CC(=O)N(CCO)Cc1ccccc1)C(=O)N[C@H](C)COC(=O)[C@@H](CC=C)CC(=O)OC(C)(C)C	7.7%	-8.7	6.2%	?	18.4µM*
C=CC[C@H](CC(=O)N(CCO)Cc1ccccc1)C(=O)N[C@H](COC(=O)[C@@H](CC=C)CC(=O)OC(C)(C)C)Cc1ccccc1	?	-79.9*	?	14.6µM*	13µM*
Cc1csc(NC(=O)c2cc(-c3ccccc3)nc3ccccc23)n1	-24.4%	/	-23.1%	?	14.6µM*
Cc1ccccc1OCC(O)CNC1CCC(NCC(O)COc2ccccc2C)CC1 (centres undefined)	2.31µM*	-97.6*	2.91µM*	3.66µM*	2.31µM*
CCN(CC)S(=O)(=O)c1cc(NC(=O)CSc2nnc(N)s2)ccc1C	-1.1%	-14.8	-7.5%	?	-2.3%
CC(C)(C)C1CCc2c(sc(N)c2C(N)=O)C1 (centres undefined)	0.8%	-64.4*	?	23.1µM*	18.4µM*
CN1CCN(c2ccc(Cl)cc2NC(=O)/C=C/c2ccc(F)cc2)CC1	16.4µM*	-73.4*	23.1µM*	?	16.4µM*
C=CCn1c(SCC(=O)c2cccs2)nc2sc(CC)cc2c1=O	?	9.1	-5.7%	14.6µM*	16.4µM*
O=C(CN1C(=O)/C(=C\c2ccc(F)cc2)Oc2ccccc21)NCc1ccco1	10.6%	7.1	12.9%	-7.8%	-26.1%
O=C(NCc1cc(C(F)(F)F)cc(C(F)(F)F)c1)C1CC(c2ccc(C(F)(F)F)cc2)=NO1 (centres undefined)	4.0%	?	0.7%	?	?
COc1ccc(-c2noc(CCC(=O)N3CCN(c4cccc(Cl)c4)CC3)n2)cc1	-11.0%	3.9	-8.5%	?	23.1µM*
O=[N+]([O-])c1ccc2c(c1)[nH]c(=S)n2-c1ccccc1	-12.0%	11.1	-20.5%	-28.5%	-14.2%
CCn1c(O)c(/C=C2\C=Nc3ccccc32)sc1=Nc1ccccc1	3.3%	8.1	4.6%	10.3µM*	11.6µM*
O=C(CSc1ncnc2ccccc12)c1ccco1	-1.5%	-10.5	-3.5%	?	20.6µM*

From PubChem BioAssay
